# PubChem BioAssay AID1159580 (chemical genetic matrix, 2015)
# In all, about 5,500 compounds went through this assay and about 2,000 (36%) were called active. Roughly 18% stayed inconclusive and do not appear here. The list shows a part of the results. Values without a mark were called inactive. Cut-off read from the data, not from the text of the source: active = normalized growth mostly below about 0.91 (no sharp cut-off); inconclusive = no clear call, values can overlap the other calls; inactive = mostly above about 0.92.
# Test: chemical genetic growth profiling, strain panel (AID 1159580);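 note: tested at 20 µM; growth read once vehicle control cultures reached saturation at 30 °C; 1 = growth at the plate median or of vehicle wells; lower values mean less growth of the strain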
# Conditions: S. cerevisiae deletion strains, growth OD
smiles,measurement,setting,value
C[C@]12CCC3C(CC[C@H]4C[C@H](OS(=O)(=O)O)CC[C@]34C)C1CCC2=O (some centres not stated),normalized growth,"locus YAL021C, strain ccr4, stronger effect = lower value",1.02
same,normalized growth,"locus YAL026C, strain drs2, stronger effect = lower value",1.05
same,normalized growth,"locus YAL030W, strain snc1, stronger effect = lower value",1.05
same,normalized growth,"locus YBL061C, strain skt5, stronger effect = lower value",1.05
same,normalized growth,"locus YBR009C, strain hhf1, stronger effect = lower value",1.06
same,normalized growth,"locus YBR023C, strain chs3, stronger effect = lower value",1.05
same,normalized growth,"locus YBR171W, strain sec66, stronger effect = lower value",1.08
same,normalized growth,"locus YBR231C, strain swc5, stronger effect = lower value",1.06
same,normalized growth,"locus YBR279W, strain paf1, stronger effect = lower value",1.03
same,normalized growth,"locus YCL011C, strain gbp2, stronger effect = lower value",1.05
same,normalized growth,"locus YCL016C, strain dcc1, stronger effect = lower value",1.04
same,normalized growth,"locus YCL061C, strain MRC1, stronger effect = lower value",1.05
same,normalized growth,"locus YCL069W, strain vba3, stronger effect = lower value",1.04
same,normalized growth,"locus YCR088W, strain abp1, stronger effect = lower value",1.04
same,normalized growth,"locus YDL005C, strain med2, stronger effect = lower value",1.06
same,normalized growth,"locus YDL040C, strain nat1, stronger effect = lower value",1.04
same,normalized growth,"locus YDR001C, strain nth1, stronger effect = lower value",1.04
same,normalized growth,"locus YDR069C, strain doa4, stronger effect = lower value",1.05
same,normalized growth,"locus YDR137W, strain rgp1, stronger effect = lower value",1.05
same,normalized growth,"locus YDR159W, strain sac3, stronger effect = lower value",1.08
same,normalized growth,"locus YDR195W, strain ref2",1.06
same,normalized growth,"locus YDR297W, strain sur2, stronger effect = lower value",1.05
same,normalized growth,"locus YDR334W, strain swr1, stronger effect = lower value",1.05
same,normalized growth,"locus YDR335W, strain msn5, stronger effect = lower value",1.04
same,normalized growth,"locus YDR392W, strain spt3, stronger effect = lower value",1.07
same,normalized growth,"locus YEL003W, strain gim4, stronger effect = lower value",1.03
same,normalized growth,"locus YEL037C, strain rad23, stronger effect = lower value",1.04
same,normalized growth,"locus YEL061C, strain CIN8 (second series), stronger effect = lower value",1.05
same,normalized growth,"locus YER015W, strain faa2, stronger effect = lower value",1.05
same,normalized growth,"locus YER016W, strain bim1, stronger effect = lower value",1.04
same,normalized growth,"locus YER111C, strain swi4, stronger effect = lower value",1.06
same,normalized growth,"locus YER155C, strain BEM2 (second series), stronger effect = lower value",1.06
same,normalized growth,"locus YFR010W, strain ubp6, stronger effect = lower value",1.05
same,normalized growth,"locus YGL167C, strain pmr1, stronger effect = lower value",1.06
same,normalized growth,"locus YGL173C, strain kem1, stronger effect = lower value",1.04
same,normalized growth,"locus YGL227W, strain vid30, stronger effect = lower value",1.05
same,normalized growth,"locus YGL240W, strain doc1, stronger effect = lower value",1.04
same,normalized growth,"locus YGL253W, strain hxk2, stronger effect = lower value",1.04
same,normalized growth,"locus YHR013C, strain ard1, stronger effect = lower value",1.12
same,normalized growth,"locus YHR027C, strain rpn1, stronger effect = lower value",1.05
same,normalized growth,"locus YHR142W, strain chs7, stronger effect = lower value",1.05
same,normalized growth,"locus YJL092W, strain hpr5, stronger effect = lower value",1.05
same,normalized growth,"locus YJL095W, strain BCK1 (second series), stronger effect = lower value",1.04
same,normalized growth,"locus YJL115W, strain asf1, stronger effect = lower value",1.06
same,normalized growth,"locus YJL129C, strain trk1, stronger effect = lower value",1.11
same,normalized growth,"locus YJL154C, strain vps35, stronger effect = lower value",1.04
same,normalized growth,"locus YJL164C, strain tpk1, stronger effect = lower value",1.05
same,normalized growth,"locus YJL166W, strain qcr8, stronger effect = lower value",1.05
same,normalized growth,"locus YJL187C, strain SWE1, stronger effect = lower value",1.05
same,normalized growth,"locus YKL160W, strain elf1, stronger effect = lower value",1.03
same,normalized growth,"locus YKR026C, strain gcn3, stronger effect = lower value",1.06
same,normalized growth,"locus YKR091W, strain srl3, stronger effect = lower value",1.04
same,normalized growth,"locus YLL001W, strain dnm1, stronger effect = lower value",1.05
same,normalized growth,"locus YLL026W, stronger effect = lower value",1.05
same,normalized growth,"locus YLL041C, strain sdh2, stronger effect = lower value",1.05
same,normalized growth,"locus YLR027C, strain aat2, stronger effect = lower value",1.05
same,normalized growth,"locus YLR221C, strain rsa3, stronger effect = lower value",1.05
same,normalized growth,"locus YLR258W, strain gsy2, stronger effect = lower value",1.06
same,normalized growth,"locus YLR262C, strain YPT6 (second series), stronger effect = lower value",1.04
same,normalized growth,"locus YLR320W, strain mms22, stronger effect = lower value",1.06
same,normalized growth,"locus YLR342W, strain FKS1, stronger effect = lower value",1.06
same,normalized growth,"locus YLR357W, strain rsc2, stronger effect = lower value",1.06
same,normalized growth,"locus YLR370C, strain arc18, stronger effect = lower value",1.05
same,normalized growth,"locus YLR384C, strain iki3, stronger effect = lower value",1.05
same,normalized growth,"locus YML120C, strain ndi1, stronger effect = lower value",1.05
same,normalized growth,"locus YMR058W, strain fet3, stronger effect = lower value",1.04
same,normalized growth,"locus YMR125W, strain sto1, stronger effect = lower value",1.05
same,normalized growth,"locus YMR129W, stronger effect = lower value",1.05
same,normalized growth,"locus YMR205C, strain PFK2, stronger effect = lower value",1.07
same,normalized growth,"locus YMR231W, strain pep5, stronger effect = lower value",1.03
same,normalized growth,"locus YNL071W, strain lat1, stronger effect = lower value",1.05
same,normalized growth,"locus YNL209W, strain ssb2, stronger effect = lower value",1.04
same,normalized growth,"locus YNL248C, strain rpa49, stronger effect = lower value",1.04
same,normalized growth,"locus YNL322C, strain KRE1 (second series), stronger effect = lower value",1.04
same,normalized growth,"locus YNR049C, strain mso1, stronger effect = lower value",1.05
same,normalized growth,"locus YOR001W, strain rrp6, stronger effect = lower value",1.04
same,normalized growth,"locus YOR070C, strain gyp1, stronger effect = lower value",1.06
same,normalized growth,"locus YOR080W, strain dia2, stronger effect = lower value",1.07
same,normalized growth,"locus YOR083W, strain WHI5, stronger effect = lower value",1.04
same,normalized growth,"locus YOR106W, strain vam3, stronger effect = lower value",1.03
same,normalized growth,"locus YOR265W, strain rbl2, stronger effect = lower value",1.08 [resistant] (active)
same,normalized growth,"locus YOR270C, strain vph1, stronger effect = lower value",1.1
same,normalized growth,"locus YOR290C, strain snf2, stronger effect = lower value",1.04
same,normalized growth,"locus YPL051W, strain arl3, stronger effect = lower value",1.05
same,normalized growth,"locus YPL078C, strain atp4, stronger effect = lower value",1.03
same,normalized growth,"locus YPL106C, strain sse1, stronger effect = lower value",1.1
same,normalized growth,"locus YPL240C, strain hsp82, stronger effect = lower value",1.04
